The results in this text go back to PubChem BioAssay (NCATS).

Where “and” joins values, the source holds several entries; their conditions need not be identical. Equal values may be shown once. Records with an inconclusive call do not appear. Calls of active or inactive are those of the source. Calls follow the shape of the dose curve; as a rule, active = well fitted activation curve with a large enough effect; inconclusive = small, poorly fitted or top-dose-only effect; inactive = no such curve, though single readings can be large or run the other way.
Potency is read from the fitted curve at half-maximal effect.

Cellular tumor antigen p53 (Homo sapiens), sequence (P04637 whole entry, looked up): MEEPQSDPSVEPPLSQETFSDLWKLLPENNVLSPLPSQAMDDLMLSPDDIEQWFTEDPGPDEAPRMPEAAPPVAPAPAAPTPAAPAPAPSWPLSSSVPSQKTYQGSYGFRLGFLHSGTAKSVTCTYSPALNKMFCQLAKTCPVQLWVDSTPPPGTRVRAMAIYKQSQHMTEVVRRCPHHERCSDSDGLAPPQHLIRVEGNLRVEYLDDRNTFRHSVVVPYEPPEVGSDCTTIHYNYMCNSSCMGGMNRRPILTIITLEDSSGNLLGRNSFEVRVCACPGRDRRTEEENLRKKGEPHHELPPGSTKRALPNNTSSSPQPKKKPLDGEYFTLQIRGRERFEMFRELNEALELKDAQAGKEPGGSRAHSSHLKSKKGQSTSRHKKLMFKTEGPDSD

In this experiment the target is Cellular tumor antigen p53 (Homo sapiens) (UniProt P04637). Description: Primary qHTS for small molecule compounds that upregulate eGFP-tagged delta133p53alpha (in N-terminal) cells. (AID 2060322). Also: nearly all actives have a fitted effect of over 75% in size.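 As to activation: cells pre-induced with doxycycline then dosed without doxycycline; series mostly up to about 56 µM; 0% = DMSO vehicle and 100% = reference activator.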 Particulars: NCI-H358 eGFP-delta133p53alpha fluorescence, 24 h; activation: stronger effect = higher value. The procedure, abridged:
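NCI-H358 cells pre-induced 24 h with 10 ng/ml doxycycline for eGFP-delta133p53alpha, plated dox-free and exposed 24 h at 37C to titrated compounds. Fixed, Hoechst-stained; gated GFP peak intensity by laser scanning cytometry, normalized to DMSO (0%) and 57.5 uM 5-azacytidine (100%).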
Take `CC[C@H](c1ccc(O)cc1)[C@@H](CC)c1ccc(O)cc1`: the Potency is 12.3 µM (active). `CCC(=O)Nc1ccc(O)cc1`: the activation was -18.6% (inactive).

`O=C(O)c1ccc(OCCCOc2ccc(C(=O)O)cc2)cc1`: the activation is -13% (inactive). For the compound `COc1cc(N)c(Cl)cc1C(=O)NC1CCN(Cc2ccccc2)CC1`, the activation is 17.6% (inactive). As for `O=C(Nc1ccc(Cl)c(Cl)c1)C1CC1`, the activation is -7.53% (inactive). As for `CC(COc1ccccc1)NC(C)C(O)c1ccc(O)cc1` (stereo not given), the activation was 18.6% (inactive). With `Nc1ccncc1N`, the activation was 21.8% (inactive). `O=C(C=Cc1cccnc1)NCCCCC1CCN(C(=O)c2ccccc2)CC1`: the activation is 8.39% (inactive). As to `CC(C)(C)C(=O)NCCCC(=O)O`, the activation is -17.6% (inactive). On to `O=c1[nH]c(=O)n([C@H]2C[C@@H](O)[C@@H](CO)O2)cc1F`, for which the activation was -18.9% (inactive).

As to `CC(=O)OC[C@H]1O[C@@](COC(C)=O)(O[C@H]2O[C@H](COC(C)=O)[C@@H](OC(C)=O)[C@H](OC(C)=O)[C@H]2OC(C)=O)[C@@H](OC(C)=O)[C@@H]1OC(C)=O`, the activation is 10.7% (inactive). As for `Cc1nc(C2CCCCC2)c(-c2ccc(S(N)(=O)=O)c(F)c2)o1`, the activation was 19.2% (inactive). The same measure, in the same setting: the same measure for `CCN(CC)CC(=O)Oc1ccc(NC(C)=O)cc1`: -5.08% (inactive); for `CC(=O)O[C@@H]1CC2C3CCc4cc(OC(=O)c5ccccc5)ccc4C3CCC2(C)[C@H]1OC(C)=O` (stereo not given in full): 6.21% (inactive); for `COC(=O)c1cc(Cl)ccc1NS(=O)(=O)C(F)(F)F`: 8.47% (inactive). As to `COc1ccc2c(c1)CC[C@H]1[C@@H]2CC[C@]2(C)[C@@H](NCCCCCCN3C(=O)C=CC3=O)CC[C@H]12`, the activation is 38.4% (inactive).

On to `COC(=O)C1=CO[C@@H](O)[C@@H]2C(CO)=CC[C@@H]12`, for which the activation is 4.38% (inactive). On the same count and under the same terms, the same measure for `COC(=O)c1cccnc1`: -4.18% (inactive); for `CC[N+](C)(CC)CCOC(=O)C(O)(c1ccccc1)C1CCCCC1` (stereo not given): -16.7% (inactive); for `COc1cc(CNC(=O)CCCCC=CC(C)C)ccc1O`: -14.9% (inactive). On to `Cc1ccc(NC2=CC(=O)c3sc(C)nc3C2=O)cc1`, for which the Potency is 3.85 µM (active). Regarding `CCOC(=O)[C@H]1O[C@H]1C(=O)N[C@@H](CC(C)C)C(=O)NCCC(C)C`, the activation was 17.3% (inactive). For `CC(=O)OCC[N+](C)(C)C`, the activation was 15.3% (inactive). `Nc1ccc([N+](=O)[O-])cc1O`: the activation was -7.53% (inactive). With `COC(=O)c1cc(S(N)(=O)=O)ccc1OC`, the activation is -3.95% (inactive). Same read-out and setting: the same measure for `CCC(Cc1c(I)cc(I)c(N)c1I)C(=O)O` (stereo not given): 29.9% (inactive); for `COc1cc(C(C)C)c(Oc2cnc(N)nc2N)cc1I`: 3.67% (inactive). In the case of `O=c1[nH]c(=O)c2ccccc2o1`, the activation is -12.6% (inactive). For `CCOC(=O)C1=C(C)NC(C)=C(C(=O)OCC)C1c1ccccc1/C=C/C(=O)OC(C)(C)C`, the activation was 17.5% (inactive). For the compound `COCCOCC(OC)OC`, the activation is -6.69% (inactive). `CC(C)=CCC[C@@](C)(O)[C@H]1CC=C(C)CC1`: the activation is 18.6% (inactive).

In the case of `CC(=O)Oc1ccc(C)cc1`, the activation was -17.5% (inactive). Consider `Cc1cc(=O)oc2cc(O[C@@H]3SC[C@@H](O)[C@H](O)[C@H]3O)ccc12`, for which the activation was 23.2% (inactive). In the case of `CCOC(=O)c1cc(=O)c2c(OCC(COc3cccc4oc(C(=O)OCC)cc(=O)c34)OC(=O)[C@@H](N)CCCCN)cccc2o1`, the Potency was 27.6 µM (active).

Consider `O=S1(=O)c2cccc3cccc(c23)N1CCCN1CCN(c2ccc(F)cc2)CC1`, for which the activation was 8.47% (inactive). Consider `CN[C@@H]1[C@H](O)[C@H](NC)[C@H]2O[C@@]3(O)C(=O)C[C@@H](C)O[C@H]3O[C@@H]2[C@H]1O`, for which the activation was 27.7% (inactive). Still for that read-out and setting: the same measure for `CN(C)CCC=C1c2ccccc2COc2ccc(CC(=O)O)cc21`: 16.8% (inactive); for `CN(N=O)C(=O)N[C@H]1C(O)OC(CO)[C@@H](O)[C@H]1O` (stereo not given in full): 25.8% (inactive).

Turning to `CC(C)N=C(N)/N=C(\N)Nc1ccc(Cl)cc1`, the activation was 0.837% (inactive).

As to `Cc1cccc(C)c1OCC(=O)N[C@@H](Cc1ccccc1)[C@@H](O)C[C@H](Cc1ccccc1)NC(=O)[C@H](C(C)C)N1CCCNC1=O`, the activation was -5.4% (inactive) and 28.8% (inactive).
